The values below come from PubChem BioAssay (NCI).

Several values for one entry are separate records, joined by “and”; a condition that tells them apart may be missing. Identical values can stand only once. This is part of a sample that, as a whole, favours compounds with a hit. Of some 83,000 tested, about 20% had one in any assay.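 In brief: 96-well plates, 48 h treatment, single concentration, percent growth endpoint.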 Unmarked numbers belong to inactive results. Activity calls are given as the source filed them. The calls were made as follows: active = growth percent below 10; inactive = the rest.

The test system of the test is MDA-MB-468 breast. Kind of test: NCI-60 one-dose screen, 48 h (100 = growth as untreated, 0 = no growth, -100 = all killed). Conditions: 10 µM unless noted.
For the compound `CCc1ccccc1-n1c(N)c(C#N)c(-c2ccc(Cl)cc2)c(C#N)c1=O`, the growth was 98.8%.
As for `CCOC(=O)C1=C(C)Nc2nnc(Nc3ccccc3)n2C1c1ccccc1` (stereo not drawn), the growth is 68.4%.
As to `O=C(OC[C@H]1O[C@H](OC(=O)c2cc(O)c(O)c(OC(=O)c3cc(O)c(O)c(O)c3)c2)[C@H](OC(=O)c2cc(O)c(O)c(OC(=O)c3cc(O)c(O)c(O)c3)c2)[C@@H](OC(=O)c2cc(O)c(O)c(OC(=O)c3cc(O)c(O)c(O)c3)c2)[C@@H]1OC(=O)c1cc(O)c(O)c(OC(=O)c2cc(O)c(O)c(O)c2)c1)c1cc(O)c(O)c(OC(=O)c2cc(O)c(O)c(O)c2)c1`, the growth was 54.1%.
`COc1cc(/C=N\NC(=O)CN2CCN(c3cc4c(cc3F)c(=O)c(C(=O)N/N=C/c3cc(OC)c(OC)c(OC)c3)cn4C3CC3)CC2)cc(OC)c1OC`: the growth is -31.1% (active).
For `N/C(=N\C(N)=N\c1nc2ccccc2s1)c1ccc(Cl)cc1`, the growth was 94.6%.
With `NS(=O)(=O)c1ccccc1NC(=O)Nc1nc2ccccc2s1`, the growth is 104%.
Consider `Cn1cc2c(c1)-c1c(sc3nc(-c4ccc(NC(=O)Nc5cc(C(C)(C)C)on5)cc4)cn13)CC2`, for which the growth was 68.8%.
`CN1CCN(Cc2ccc(NC(=O)c3cncc(C#Cc4cnc5ccc(NCCO)nn45)c3)cc2C(F)(F)F)CC1`: the growth was -55.5% (active).
As for `CC[C@H]1CCC/C=C/[C@@H]2C[C@H](O)C[C@H]2[C@H](O)/C=C/C(=O)O1`, the figure is -51.5% (active).
With `O=[N+]([O-])c1ccc2[nH]cc(-c3c4ccccc4cc4[nH]c5ccc([N+](=O)[O-])cc5c34)c2c1`, the growth is 23.9%.
As for `CCOC(=O)c1c(Nc2ccccc2)nn2c(-c3ccc(OC)c(OC)c3)ccnc12`, the figure is 37.7%; as for `Cc1ccc(NC(=O)Cn2c(Br)nc3c2c(=O)n(C)c(=O)n3C)cc1`, 10.4%; as for `Fc1cccc(-c2ccc3c(c2)C2(CCNCC2)CN3)c1`, 116%.
As for `CCCCCCNC(=O)Oc1ccc(/C(=C(\C)c2ccc(OC)cc2)c2ccc(OCCN(C)C)cc2)cc1`, the figure is 95.4%.
With `COc1ccc(C(=O)NCCNc2nccc(-c3c(-c4ccc(F)cc4)nc4sccn34)n2)cc1`, the growth is 67.5%.
Consider `COc1ccc(-n2c(C)cc(-c3ccccc3)c2C)cc1`, for which the growth is -6.9% (active).
For the compound `COc1ccc(NC(=O)CSc2nc(C)c(C(C)=O)n2-c2ccc(Cl)cc2)cc1`, the growth was 98.8%.
Regarding `Clc1ccc(/C=C/c2cc(N3CCOCC3)c3cc(Cl)c(Cl)cc3n2)cc1`, the growth was 91.2%.
Take `CC(C)CCNCC(O)Cn1c2ccccc2c2ccccc21` (stereo not drawn): the growth was 2.41% (active).
As for `COc1ccc(N2C(=O)C(Oc3ccccc3)C2c2ccc(C)cc2)cc1` (stereo not drawn), the growth was 122%.
For the compound `CCCCCCNC(=O)Oc1ccc(/C(=C(/CC)Cc2ccccc2)c2ccc(OCCCN(C)C)cc2)cc1`, the growth is 89.5%.
For `CCOc1c(Br)cc(C2C(C(=O)OC)=CN(C)C=C2C(=O)OC)cc1OC`, the growth is 0.386% (active).
The same measure for `CN(C)c1ncnc2c1cnn2C`: 106%; for `CC(=O)Oc1c2c(nc3c1c1ccccc1n3Cc1ccccc1)-c1ccccc1C2`: 92.2%.
As to `N#Cc1cccc(OCc2nc(N)nc(N)c2-c2ccc(Cl)c(Cl)c2)c1`, the growth was 19.3%.
As to `Nc1nc(-c2cnccn2)nn1-c1nc2ccccc2s1`, the growth is 102%.
As to `CN(C)C(=S)SC(=S)N(C)C`, the growth was 91.4% and 95.3%.
The same measure for `COc1cc(C2CC(c3ccc(C)cc3)=NN2C=O)ccc1Oc1ccnc2cc(Cl)ccc12` (stereo not drawn): 58.4%.
